# Experimental data reported in ChEMBL document CHEMBL1961873, “Compounds: GSK PKIS; Assays: Nanosyn kinase panel” (2012).
# Values joined by “and” are separate entries in the source; they are usually repeats but may differ in a detail not shown here. Equal entries are not always repeated.
# Key:
# [1] = molecular target: Tyrosine-protein kinase receptor UFO (Homo sapiens) (UniProt P30530); details: at 1 µM
# [2] = molecular target: Tyrosine-protein kinase Blk (Homo sapiens) (UniProt P51451); details: at 0.1 µM
# Chain of Tyrosine-protein kinase Blk (Homo sapiens) (P51451 2-505 limits assumed): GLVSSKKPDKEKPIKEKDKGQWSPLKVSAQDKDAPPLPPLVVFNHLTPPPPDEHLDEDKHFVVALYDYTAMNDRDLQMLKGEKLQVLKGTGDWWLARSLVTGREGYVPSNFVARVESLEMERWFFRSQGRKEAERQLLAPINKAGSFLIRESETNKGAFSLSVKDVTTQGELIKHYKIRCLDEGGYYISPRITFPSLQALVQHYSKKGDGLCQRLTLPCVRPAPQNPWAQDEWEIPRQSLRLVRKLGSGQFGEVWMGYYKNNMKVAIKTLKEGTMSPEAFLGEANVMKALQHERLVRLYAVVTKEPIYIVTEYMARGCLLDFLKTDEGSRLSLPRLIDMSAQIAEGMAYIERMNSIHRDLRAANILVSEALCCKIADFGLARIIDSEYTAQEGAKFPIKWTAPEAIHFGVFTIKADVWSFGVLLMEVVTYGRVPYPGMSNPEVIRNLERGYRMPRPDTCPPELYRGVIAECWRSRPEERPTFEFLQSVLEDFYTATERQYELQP
# [3] = molecular target: Tyrosine-protein kinase Blk (Homo sapiens) (UniProt P51451); details: at 1 µM
# [4] = molecular target: T1, Cytoplasmic tyrosine-protein kinase BMX (Homo sapiens) (UniProt P51813); details: at 0.1 µM
# T1 sequence (whole entry): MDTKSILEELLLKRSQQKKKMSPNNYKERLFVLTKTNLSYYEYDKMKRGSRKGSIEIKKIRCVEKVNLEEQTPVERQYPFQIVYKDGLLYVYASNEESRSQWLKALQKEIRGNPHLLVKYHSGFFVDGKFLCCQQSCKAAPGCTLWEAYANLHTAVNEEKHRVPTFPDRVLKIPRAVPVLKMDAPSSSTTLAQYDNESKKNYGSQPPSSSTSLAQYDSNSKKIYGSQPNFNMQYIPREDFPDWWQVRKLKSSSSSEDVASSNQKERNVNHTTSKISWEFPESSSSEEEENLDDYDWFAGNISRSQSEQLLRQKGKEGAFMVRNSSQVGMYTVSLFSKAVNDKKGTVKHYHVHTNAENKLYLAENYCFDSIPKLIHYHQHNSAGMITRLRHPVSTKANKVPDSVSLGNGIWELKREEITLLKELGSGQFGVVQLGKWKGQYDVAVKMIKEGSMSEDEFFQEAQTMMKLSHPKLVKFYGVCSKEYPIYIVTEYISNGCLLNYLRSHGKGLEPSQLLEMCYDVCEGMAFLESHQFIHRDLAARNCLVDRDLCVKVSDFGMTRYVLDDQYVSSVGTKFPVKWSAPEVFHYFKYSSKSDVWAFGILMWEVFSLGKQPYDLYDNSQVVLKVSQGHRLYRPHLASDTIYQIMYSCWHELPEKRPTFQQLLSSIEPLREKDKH
# [5] = molecular target: T1, Cytoplasmic tyrosine-protein kinase BMX (Homo sapiens); details: at 1 µM
# [6] = molecular target: Protein-tyrosine kinase 6 (Homo sapiens) (UniProt Q13882); details: at 0.1 µM
# Chain of Protein-tyrosine kinase 6 (Homo sapiens) (Q13882 whole entry, looked up): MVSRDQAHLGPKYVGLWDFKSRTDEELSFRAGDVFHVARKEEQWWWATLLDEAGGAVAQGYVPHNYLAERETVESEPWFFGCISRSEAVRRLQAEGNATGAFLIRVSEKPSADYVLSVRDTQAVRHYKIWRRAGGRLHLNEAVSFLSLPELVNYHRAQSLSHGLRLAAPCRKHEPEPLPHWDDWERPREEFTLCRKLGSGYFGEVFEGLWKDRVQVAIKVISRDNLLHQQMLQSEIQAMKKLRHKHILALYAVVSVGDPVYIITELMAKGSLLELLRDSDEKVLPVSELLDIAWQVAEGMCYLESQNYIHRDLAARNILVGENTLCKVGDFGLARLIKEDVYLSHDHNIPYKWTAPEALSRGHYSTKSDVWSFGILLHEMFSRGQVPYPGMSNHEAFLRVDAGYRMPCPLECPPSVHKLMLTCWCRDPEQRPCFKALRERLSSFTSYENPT
# [7] = molecular target: Protein-tyrosine kinase 6 (Homo sapiens) (UniProt Q13882); details: at 1 µM
# [8] = molecular target: Tyrosine-protein kinase BTK (Homo sapiens) (UniProt Q06187); details: at 0.1 µM
# Chain of Tyrosine-protein kinase BTK (Homo sapiens) (Q06187 whole entry): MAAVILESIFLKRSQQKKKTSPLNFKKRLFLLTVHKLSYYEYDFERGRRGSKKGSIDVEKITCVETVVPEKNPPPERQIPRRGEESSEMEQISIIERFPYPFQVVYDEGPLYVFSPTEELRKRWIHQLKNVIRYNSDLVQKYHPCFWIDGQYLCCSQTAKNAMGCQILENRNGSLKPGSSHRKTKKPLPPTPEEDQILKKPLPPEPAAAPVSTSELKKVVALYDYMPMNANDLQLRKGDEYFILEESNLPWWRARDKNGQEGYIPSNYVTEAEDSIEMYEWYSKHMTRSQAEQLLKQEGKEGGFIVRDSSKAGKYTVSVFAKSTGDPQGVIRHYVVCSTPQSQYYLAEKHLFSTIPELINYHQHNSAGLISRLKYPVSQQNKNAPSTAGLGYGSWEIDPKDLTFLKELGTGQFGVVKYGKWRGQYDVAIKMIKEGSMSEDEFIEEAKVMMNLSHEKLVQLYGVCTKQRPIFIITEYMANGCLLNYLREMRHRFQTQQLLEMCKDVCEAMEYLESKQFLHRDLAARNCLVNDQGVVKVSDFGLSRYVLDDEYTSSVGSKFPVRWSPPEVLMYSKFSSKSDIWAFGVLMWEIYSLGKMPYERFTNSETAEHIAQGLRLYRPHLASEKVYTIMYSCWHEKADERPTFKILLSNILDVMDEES
# [9] = molecular target: Tyrosine-protein kinase BTK (Homo sapiens) (UniProt Q06187); details: at 1 µM
# [10] = molecular target: Tyrosine-protein kinase CSK (Homo sapiens) (UniProt P41240); details: at 0.1 µM
# Chain of Tyrosine-protein kinase CSK (Homo sapiens) (P41240 2-450 limits assumed): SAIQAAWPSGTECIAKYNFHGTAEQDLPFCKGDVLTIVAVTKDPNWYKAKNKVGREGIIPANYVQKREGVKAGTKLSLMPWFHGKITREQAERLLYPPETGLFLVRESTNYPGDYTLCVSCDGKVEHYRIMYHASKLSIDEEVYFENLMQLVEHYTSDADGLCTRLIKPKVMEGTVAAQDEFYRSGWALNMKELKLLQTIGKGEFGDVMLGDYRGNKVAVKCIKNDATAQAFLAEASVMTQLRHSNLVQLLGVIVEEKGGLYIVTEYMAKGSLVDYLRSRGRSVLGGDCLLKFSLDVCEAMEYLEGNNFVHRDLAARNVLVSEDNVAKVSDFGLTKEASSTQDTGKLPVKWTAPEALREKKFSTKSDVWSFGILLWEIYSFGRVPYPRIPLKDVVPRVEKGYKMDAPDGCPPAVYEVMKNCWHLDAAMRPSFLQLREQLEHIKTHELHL
# [11] = molecular target: Tyrosine-protein kinase CSK (Homo sapiens) (UniProt P41240); details: at 1 µM
# [12] = molecular target: T2, Discoidin domain-containing receptor 2 (Homo sapiens) (UniProt Q16832); details: at 0.1 µM
# T2 sequence (whole entry): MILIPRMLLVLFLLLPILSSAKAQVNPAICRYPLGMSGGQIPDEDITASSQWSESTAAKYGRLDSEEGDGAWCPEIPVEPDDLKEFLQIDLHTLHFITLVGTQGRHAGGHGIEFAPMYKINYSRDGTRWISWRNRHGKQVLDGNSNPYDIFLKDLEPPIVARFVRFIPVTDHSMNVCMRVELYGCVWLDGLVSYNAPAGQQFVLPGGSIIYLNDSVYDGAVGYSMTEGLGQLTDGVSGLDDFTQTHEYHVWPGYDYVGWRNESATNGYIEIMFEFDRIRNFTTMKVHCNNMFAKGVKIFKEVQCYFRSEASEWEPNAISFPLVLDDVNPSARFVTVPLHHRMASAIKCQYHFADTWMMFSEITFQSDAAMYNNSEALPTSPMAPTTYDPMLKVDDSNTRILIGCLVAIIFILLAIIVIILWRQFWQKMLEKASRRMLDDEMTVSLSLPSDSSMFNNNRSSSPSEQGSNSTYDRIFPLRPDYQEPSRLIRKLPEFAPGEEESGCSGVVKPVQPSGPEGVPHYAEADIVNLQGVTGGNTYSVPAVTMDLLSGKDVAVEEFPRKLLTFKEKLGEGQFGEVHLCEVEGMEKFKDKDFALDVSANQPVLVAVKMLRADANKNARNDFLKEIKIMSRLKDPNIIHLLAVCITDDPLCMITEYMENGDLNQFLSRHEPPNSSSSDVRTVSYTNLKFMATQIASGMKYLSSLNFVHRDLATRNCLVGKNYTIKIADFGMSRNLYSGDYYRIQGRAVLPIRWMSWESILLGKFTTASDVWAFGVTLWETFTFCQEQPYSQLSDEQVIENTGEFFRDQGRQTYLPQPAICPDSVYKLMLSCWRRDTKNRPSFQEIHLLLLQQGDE
# [13] = molecular target: T2, Discoidin domain-containing receptor 2 (Homo sapiens); details: at 1 µM
# [14] = molecular target: Epidermal growth factor receptor (Homo sapiens) (UniProt P00533); details: at 0.1 µM
# Chain of Epidermal growth factor receptor (Homo sapiens) (P00533 whole entry): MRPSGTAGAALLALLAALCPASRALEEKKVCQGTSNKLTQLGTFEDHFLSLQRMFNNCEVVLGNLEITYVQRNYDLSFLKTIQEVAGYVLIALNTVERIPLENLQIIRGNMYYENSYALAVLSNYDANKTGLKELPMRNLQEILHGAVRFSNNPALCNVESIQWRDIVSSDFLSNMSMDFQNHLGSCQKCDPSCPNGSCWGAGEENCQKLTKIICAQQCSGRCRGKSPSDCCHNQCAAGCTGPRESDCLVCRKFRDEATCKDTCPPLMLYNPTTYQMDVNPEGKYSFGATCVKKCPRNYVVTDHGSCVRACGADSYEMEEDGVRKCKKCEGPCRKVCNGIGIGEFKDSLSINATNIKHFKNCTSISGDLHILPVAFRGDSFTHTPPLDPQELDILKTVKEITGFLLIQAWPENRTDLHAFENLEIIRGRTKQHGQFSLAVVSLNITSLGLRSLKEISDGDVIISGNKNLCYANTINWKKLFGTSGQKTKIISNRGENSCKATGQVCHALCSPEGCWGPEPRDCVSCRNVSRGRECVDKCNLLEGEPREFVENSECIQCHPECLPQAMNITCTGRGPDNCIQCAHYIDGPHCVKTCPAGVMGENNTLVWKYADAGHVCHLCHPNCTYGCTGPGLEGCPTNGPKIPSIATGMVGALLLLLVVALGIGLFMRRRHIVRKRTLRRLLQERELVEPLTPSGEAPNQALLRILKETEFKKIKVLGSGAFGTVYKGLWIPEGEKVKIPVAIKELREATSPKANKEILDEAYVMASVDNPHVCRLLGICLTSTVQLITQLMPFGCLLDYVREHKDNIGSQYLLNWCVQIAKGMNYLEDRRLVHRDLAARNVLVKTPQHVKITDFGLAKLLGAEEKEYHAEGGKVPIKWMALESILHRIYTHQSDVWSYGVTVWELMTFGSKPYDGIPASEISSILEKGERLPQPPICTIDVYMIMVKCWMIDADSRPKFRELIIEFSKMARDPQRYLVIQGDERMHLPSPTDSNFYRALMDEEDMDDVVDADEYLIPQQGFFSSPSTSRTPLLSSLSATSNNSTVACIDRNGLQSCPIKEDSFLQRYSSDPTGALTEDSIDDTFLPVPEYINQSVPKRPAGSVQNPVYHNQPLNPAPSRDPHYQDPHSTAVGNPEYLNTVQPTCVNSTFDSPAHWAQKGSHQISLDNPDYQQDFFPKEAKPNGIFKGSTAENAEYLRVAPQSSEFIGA
# [15] = molecular target: Epidermal growth factor receptor (Homo sapiens) (UniProt P00533); details: at 1 µM
# [16] = test system: Epidermal growth factor receptor (Homo sapiens), P00533 [L858R]; details: at 0.1 µM
# [17] = test system: Epidermal growth factor receptor (Homo sapiens), P00533 [L858R]; details: at 1 µM
# [18] = test system: Epidermal growth factor receptor (Homo sapiens), P00533 [L861Q]; details: at 0.1 µM
# Chain of Epidermal growth factor receptor (Homo sapiens), P00533 [L861Q] (P00533 whole entry L861Q): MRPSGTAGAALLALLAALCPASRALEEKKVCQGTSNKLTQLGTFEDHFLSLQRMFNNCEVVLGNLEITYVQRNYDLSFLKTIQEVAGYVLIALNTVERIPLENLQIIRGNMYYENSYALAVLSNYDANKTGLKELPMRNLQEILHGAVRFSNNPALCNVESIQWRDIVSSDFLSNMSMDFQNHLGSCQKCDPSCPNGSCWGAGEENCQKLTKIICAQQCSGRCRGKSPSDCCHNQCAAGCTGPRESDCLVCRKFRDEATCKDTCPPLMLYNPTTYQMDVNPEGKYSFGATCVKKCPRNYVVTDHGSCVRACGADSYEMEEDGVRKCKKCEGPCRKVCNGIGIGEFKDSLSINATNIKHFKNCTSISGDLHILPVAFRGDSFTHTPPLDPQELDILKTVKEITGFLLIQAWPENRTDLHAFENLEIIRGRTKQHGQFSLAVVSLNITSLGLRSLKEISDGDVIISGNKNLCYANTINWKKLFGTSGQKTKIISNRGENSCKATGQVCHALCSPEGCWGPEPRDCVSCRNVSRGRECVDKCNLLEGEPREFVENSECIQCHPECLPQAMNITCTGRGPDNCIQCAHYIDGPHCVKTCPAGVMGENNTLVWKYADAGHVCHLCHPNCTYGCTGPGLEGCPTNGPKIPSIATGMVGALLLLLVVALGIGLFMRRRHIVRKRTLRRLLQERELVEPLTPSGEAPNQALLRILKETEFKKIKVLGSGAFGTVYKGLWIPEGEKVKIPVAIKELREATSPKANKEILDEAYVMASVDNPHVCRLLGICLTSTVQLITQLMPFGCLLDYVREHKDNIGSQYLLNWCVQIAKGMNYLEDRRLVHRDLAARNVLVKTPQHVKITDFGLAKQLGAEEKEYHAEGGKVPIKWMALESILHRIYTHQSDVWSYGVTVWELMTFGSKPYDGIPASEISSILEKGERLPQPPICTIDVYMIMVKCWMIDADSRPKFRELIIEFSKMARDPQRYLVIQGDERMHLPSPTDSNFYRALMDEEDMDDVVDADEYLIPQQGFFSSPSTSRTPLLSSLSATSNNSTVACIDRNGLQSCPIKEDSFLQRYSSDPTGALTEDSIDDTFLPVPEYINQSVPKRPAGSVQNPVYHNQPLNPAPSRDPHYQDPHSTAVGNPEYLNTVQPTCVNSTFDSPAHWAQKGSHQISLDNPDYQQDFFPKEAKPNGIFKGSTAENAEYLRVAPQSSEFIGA
# [19] = test system: Epidermal growth factor receptor (Homo sapiens), P00533 [L861Q]; details: at 1 µM
# [20] = test system: Epidermal growth factor receptor (Homo sapiens), P00533 [T790M]; details: at 0.1 µM
Compound,inhibition [1],inhibition [2],inhibition [3],inhibition [4],inhibition [5],inhibition [6],inhibition [7],inhibition [8],inhibition [9],inhibition [10],inhibition [11],inhibition [12],inhibition [13],inhibition [14],inhibition [15],inhibition [16],inhibition [17],inhibition [18],inhibition [19],inhibition [20]
CN(C)CCNC(=O)Nc1ccc(N(C)c2ccnc(Nc3ccc(CS(C)(=O)=O)cc3)n2)cc1,-0.6%,2.78%,9.64%,3.74%,10.5%,4.92%,5.13%,2.45%,3.65%,3.68%,1.47%,0.92%,9.89%,1.32%,3.79%,3.58%,3.5%,2.9%,2.38%,3.69%
COc1cc(N2CCN(C(C)C)CC2)ccc1Nc1nc(Nc2cccc(F)c2C(=O)O)c2cc[nH]c2n1,37.3%,2.92%,4.31%,2.19%,4.13%,4.63%,8.17%,-0.37%,0.06%,5.06%,7.02%,1.68%,1.98%,0.15%,3.33%,4.84%,12.6%,4.97%,5.54%,6.09%
CN1CCC(C(=O)Nc2n[nH]c3nc(-c4ccc(O)cc4)c(Br)cc23)CC1,-2.51% and -3.39%,-0.49% and 1.32%,0.8% and 4.39%,4.12% and 2.58%,3.63% and 4.39%,4.15% and 1.12%,9.38% and 6.4%,-3.39% and 0.29%,-2.64% and 0.46%,-0.63%,7.63% and 4.28%,-0.34% and 1.94%,0.35% and 3.34%,-1.4% and 2.45%,-1.83% and 5.5%,3.81% and 2.33%,5.88% and 4.98%,2.69% and 0.43%,2.01% and 1.22%,2.13% and 0.11%
CS(=O)(=O)CCNCc1ccc(-c2ccc3ncnc(Nc4ccc(OCc5ccccc5)cc4)c3c2)o1,-1.88%,3.85%,14.1%,3.59%,8.85%,2.05%,13.7%,0.51%,6.4%,5.85%,9.28%,1.74%,2.07%,83.8%,94.1%,31.4%,71.2%,33%,55.7%,4.15%
FC(F)(F)CNc1nccc(-c2cnn3ncccc23)n1,-3.11%,1.37%,2.35%,4.12%,2.03%,-1.25%,3.34%,0.18%,0.42%,2.81%,0.56%,1.12%,0.22%,1.39%,6.21%,2.83%,0.26%,0.58%,0.31%,-0.49%
CS(=O)(=O)Nc1ccc(-c2ccc3c(NC(=O)C4CC4)n[nH]c3c2)cc1,0.24%,2.19%,9.5%,-5.43%,4.64%,1.77%,2.53%,1%,1.7%,3.59%,0.41%,1.42%,0.51%,-0.2%,2.27%,2.52%,-0.4%,2.28%,-2.37%,2.21%
COc1cccc(-n2ncc3c(N/N=C/c4ccc(C(=O)NCCN(C)C)cc4)ncnc32)c1,40.9%,18.1%,73%,9.47%,46.3%,9.98%,53.4%,1.25%,1.98%,3.74%,22%,7.86%,41%,16.7%,56.4%,63.6%,90.6%,23%,68.7%,0.59%
O=C(Nc1n[nH]c2nnc(-c3cccnc3)cc12)C1CC1,1.65%,0.58%,2.68%,-0.2%,0.81%,-0.91%,-0.57%,0.26%,-0.1%,-1.49%,-1.56%,-0.82%,-1%,0.34%,1.5%,-2.25%,2.57%,-1.02%,-0.99%,-0.29%
Cc1cc(O)cc(C)c1/C=C/c1cncc(C(N)=O)c1,-0.54%,3.77%,23%,5.58%,37.5%,22.2%,72.8%,-0.17%,2.64%,4.27%,25.5%,2.69%,9.65%,6.97%,11.2%,3.98%,18.9%,3.84%,5.76%,1.27%
N#Cc1cccc(Nc2ncc(-c3ccccc3)o2)c1,-1.77%,2.28%,5.45%,5.35%,3.56%,3.51%,3.45%,1.01%,-0.7%,2.15%,5.14%,2.3%,2.59%,-0.19%,2.05%,2.09%,2.9%,3.59%,2.98%,1.65%
COc1ccc(-c2nn3ncccc3c2-c2ccnc(Nc3ccc(F)c(F)c3)n2)cc1,-3.4%,3.7%,7.65%,6.68%,6.9%,9.68%,46.2%,0.77%,0.68%,4.89%,8.37%,4.41%,34.7%,1.6%,9.46%,3.72%,21.4%,3.55%,10.2%,3.23%
CCS(=O)(=O)c1ccc(OC)c(Nc2ncc(-c3cccc(C(C)=O)c3)o2)c1,-3.61%,4.6%,35.6%,-2.05%,15.7%,4.59%,18.7%,2.71%,8.89%,2.68%,10.1%,3.31%,17.9%,4.92%,9.23%,5.11%,16.6%,5.35%,5.8%,1.86%
Cc1c2ccc(N(C)c3ccnc(Nc4cccc(S(N)(=O)=O)c4)n3)cc2nn1C,1.26%,5.04%,56.5%,-1.19%,17%,13.8%,51.2%,-2.88%,1.31%,5.79%,19%,11.4%,65%,-3.87%,0.64%,3.16%,11.9%,5.08%,3.69%,3.44%
